According to PubChem BioAssay AID1159506 (National Center for Advancing Translational Sciences (NCATS), 2015):
In all, about 59,000 sequences were measured (the read-out: median about -0.00055, lowest 2% from about -2 on). This is one part of a sample in which the lowest values are shown more often than they occur.

experiment: Identification of proteins required for the processing of the EWS-FLI1 nascent transcript; settings: TC32 Ewing sarcoma NR0B1-luc vs CMV-luc (EWS-FLI1 target promoter against control promoter), 48 h; screened at 20 nM (by protocol);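 note: robust z of luciferase light less the median z of siRNAs with the same seed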
Method: Ewing sarcoma (ES) cells depend on the EWS-FLI1 fusion transcription factor for cell survival. Using an assay of EWS-FLI1 activity and genome-wide siRNA screening we have identified proteins required for the processing of the EWS-FLI1 nascent transcript. Parallel genome-wide siRNA-mediated RNAi screens were conducted in Ewing sarcoma TC32 cell lines expressing a luciferase (luc) reporter protein driven by either the promoter of the EWS-FLI1 target gene NR0B1 (TC32-NR0B1-luc) or the CMV promoter (TC32-CMV-luc). Luciferase activity was assessed 48 hours post siRNA-transfection.
Twenty microl of serum-free media containing Lipofectamine RNAiMax (0.05 microl) was added to wells containing siRNA (0.8 pmol). Lipid and siRNA were allowed to complex for 45 min at ambient temperature before addition of 600 cells in RPMI-1640, 20% FBS to yield final transfection mixtures containing 20 nM siRNA in RPMI-1640, 10% FBS. Luciferase expression was measured using OneGlo (Promega, Madison, WI). The genome-wide screening campaign was conducted using Ambion's human genome library version 4.1 (Ambion, Austin TX). This library targets approximately 21000 human genes, three siRNAs per gene. Each siRNA is arrayed in an individual well of a 384-well plate. Parallel transfections were conducted in TC32-NR0B1-luc and TC32-CMV-luc cell lines and luciferase expression (OneGlo, Promega) was assayed 48 h later on a PerkinElmer Envision 2104 Multilabel plate reader (PerkinElmer, Waltham, MA). Qiagen's AllStars Negative control was incorporated on all screening plates for normalization (16 wells per plate). Qiagen, Germantown, MDsiGL4 was incorporated as a positive transfection control (16 wells per plate) on all plates. […] The raw luciferase data for the NR0B1- and CMV-luc screens were normalized and z-score-MAD transformed using standard methods (Chung et al., 2008). The miRNA-like seed sequence of every siRNA was determined and the median z-score for all siRNA sequences with the same seed sequence was calculated. This z-score was subtracted from the z-score associated with each siRNA with that seed sequence to generate a seed-adjusted z-score value (Z) that was used when the results for the three siRNAs corresponding to each gene were compared (Marine et al., 2012)

Sequence	seed-corrected z-score
AAAGCGACAUUGUUUGACC against COPB2	-2.18
UUGGGUAAAAUGUCCACUC against SPATS1	-2.28
UCCGAUAGAGGUUAGACCG against PPT2	-0.518
UCUGGUUCCAGGUUGCUUA against SFXN3	-2.37
UUCAGAGUAAUGUCGACAU against RPL9	-0.525
UCUGGGAACACCCUCAGCA against GABRR2	-0.593
AUAGAUACUGGGAGGUUUG against UBE2J2	0.783
AUAGGCUUUAUCAAGAUCG against MPP5	0.288
UAAUCGAAAAACUUCAAUG against CLN5	-0.147
UGGGUCAUGUGCUCUAUCC against HDGFL1	-0.0953
UAAGUUCACUGUUCCAUAU against EDEM2	0.761
UUCGACUUGGUUGCAAUGG against PPBP	0.68
ACAGGGACAAUGUAGGAAG against PRSS47	-2.17
UCUGGUUCUUGUGCUCUUC against INO80B	-2.05
UGUAGUAGAACUUCCUGGG against HS6ST1	-1.42
UAAAGGGAAAUUUCCACCA against CDH16	0.815
UGAGGAUAAAGCGAAGAGC against VARS2	0.0595
UGAGAUUUGAUGAUUCUGC against OR7E24	0.344
UUUUUGGGUUGUGCGAUGG against CLDN8	-0.531
AUACCUGCUAAUGUCAUCC against ERCC6	-3.8
UGAUGUACUGUGGAAGGUC against MAST3	-1.59
UUGGAGAUAAGGGUUCUUG against MSTO1	-2.21

Sequence	seed-corrected z-score
AAAGUGACUAUUGUCAGGU against OR5M10	-0.162
UGGCGCUUGAUUGGAACUC against UNC5B-AS1	-0.56
ACGGAUUCUAGUUUAGAUG against KIAA0232	2.72
UCUGGUAGUUCUUCAAGGC against LINC00238	0.0623
UCUGGUGGUGGUCUGAGUC against ZFP64	-3.19
UGUGGGAAAGCAGGUAUCU against ZNF815P	-1.11
AAUCGGAUUUUGUUGAGUC against SOWAHC	-0.193
UGAGUACCGUGAUAAAUGC against TAS1R2	0.56
UGAUUUUCUGCACAAGUCC against NELL2	0.658
AUGGAGGUAAUGACGAUCA against UPK3B	-2.86
AAGGGCAAAGGAGUGAGGC against LOC100289495	-0.199
UUAUAUAUCUCCUGGAGCG against AGPAT3	-0.537
UUAGUGUGAAUAGUGAUUU against PODXL	0.827
UCUGUCGAUAGUCUUCUCG against STIP1	0.345
UAUUGACCAAGAUCACAUG against FASTKD2	0.878
UUGGGAUAUAUUUAGCGGC against ITGB1BP2	-2.58
UGGGAUACCCUCCUUGUCU against UBA52	-2.1
AAAAAUAUCUGUGAUUCUG against WNK1	0.399
AUGUUUUUCAAGUAGCUUC against CDRT4	-1.38
UCACGUACAAGAGCACUCG against GRHL2	0.132
AGUGGAAACAGGAUGGAUG against GAL3ST4	-0.271
UCAUAUGGAACUCUAAAGC against PIK3CG	0.358

Sequence	seed-corrected z-score
UUCUGGUAUACGUGUUUCG against TNFSF8	0.471
UUAGCUGUGAGUGCUUUCC against TNFRSF11A	-2.35
UCCCGGUCUGCAUUCUUCC against PHKA1P1	-0.749
UUACUUUGUAGAUACAACA against FAM201A	-1.74
UACCAGUCAGGGUCUUCAC against UBC	-8.62
UCUGGUUCUUUGUAAAGGC against S100A11P1	-2.25
AAAGAGGUGAUAGAGCACG against PAQR4	-1.03
UAAUUGACCAGCUUACUAC against PRAMEF2	1.04
UUCUGUGGAAGAUUUCUGG against TOP3A	-0.163
AAUGGUCUUGUGAAUGGUC against LSM12	-2.08
UAUGCGGACCAAGUUGUCU against TMEM72	0.195
UGCCUGGAGAGAGUGUACG against PGLYRP1	-0.292
UCAGAAAUGACCUUGUUGC against LOC729187	1.39
UUCGUGAAAGGAUCUGCUG against FRMD4B	-0.649
UAUAUGACACCUGCUGUGG against NGFR	-1.33
UUUGGAUGUACGUGUAUAC against DYRK4	0.282
AAGGUUGAGAGAUGUAGCU against SPANXA1	1.05
UAAGGUUAGGUUAGGAAUG against SH3BGRL3	-0.0213
UCUAGUACUACAUUGGCUU against FLJ32255	-1.66
UCCGGAACAUAUGUUGUCG against TNFRSF11B	-0.942
UCCCGGAAAGCCUUCAUGG against INF2	-0.589
AGUCAUUUAAACUUGAUCC against TMSB4X	0.898
